Assay results reported in the supplement of paper PMC7411054.
Structures can show the parent of a compound that is named as a salt.

Assays:
Assay in all cases: lowest phenotypically active concentration; higher = less potent
Settings in all cases: treatment time: 24 h
[1] = system: HepG2-TP53BP1-CLTA
In short: (§1)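 Cells from fifteen gene-edited reporter lines (A549, HepG2 and WPMY1) were treated for 24 h at 0.3, 1, 3 or 9 µM and imaged live, four wells per condition. Features were normalised per well to solvent control wells. A condition deviated if ≥3 of 4 wells passed the 95th percentile of control Euclidean distances and was reproducible if its median replicate Pearson correlation beat the 95th percentile of non-replicates; phenotypic activity needed both.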

[2] = system: HepG2-TUBA1B-RELA
In short: as §1

[3] = system: HepG2-GM130-SQSTM1
In short: as §1

[4] = system: A549-ACTB-RAB5A
In short: as §1

[5] = system: A549-GM130-SQSTM1
In short: as §1

[6] = system: A549-TUBA1B-RELA
In short: as §1

[7] = system: HepG2-ACTB-RAB5A
In short: as §1

[8] = system: HepG2-CANX-COX4
In short: as §1

[9] = system: A549-TP53BP1-CLTA
In short: as §1

[10] = system: A549-CANX-COX4
In short: as §1

O=C(Nc1ccccc1)N1CCC(Cc2cnc3ccccc3c2)CC1
lowest phenotypically active concentration [1]: 9 µM
lowest phenotypically active concentration [2]: 9 µM

CN/C(=C/[N+](=O)[O-])NCCSCc1csc(CN(C)C)n1 [nizatidine]
lowest phenotypically active concentration [1]: 1 µM

O=c1cc(-c2ccc(O)cc2)oc2cc(O)cc(O)c12 [Apigenin]
lowest phenotypically active concentration [3]: 9 µM
lowest phenotypically active concentration [1]: 9 µM
lowest phenotypically active concentration [2]: 9 µM

NS(=O)(=O)C#Cc1ccccc1 [pifithrin-mu]
lowest phenotypically active concentration [3]: 3 µM

Nc1ncnc2c1c(COc1cccc(Cl)c1)nn2C1CCOCC1
lowest phenotypically active concentration [1]: 9 µM

CC1(C)CC(=O)c2c(S(C)(=O)=O)sc(Cl)c2C1
lowest phenotypically active concentration [3]: 1 µM

O=S(=O)(NCCCCCCc1ccccc1)c1cccc2c(Cl)cccc12
lowest phenotypically active concentration [2]: ≤ 0.3 µM

COc1ccc(CCN(C)CCCC(C#N)(c2ccc(OC)c(OC)c2)C(C)C)cc1OC (stereo not given) [verapamil]
lowest phenotypically active concentration [4]: 9 µM
lowest phenotypically active concentration [5]: 9 µM
lowest phenotypically active concentration [6]: 9 µM

C=C[C@H]1CN2CC[C@H]1C[C@H]2[C@H](O)c1ccnc2ccc(OC)cc12 [Quinine dihydrochloride]
lowest phenotypically active concentration [4]: 9 µM
lowest phenotypically active concentration [5]: 3 µM

CC(C)C(=O)Nc1ncc(-c2cc(C(F)F)nn2-c2c(Cl)cccc2Cl)s1
lowest phenotypically active concentration [4]: ≤ 0.3 µM
lowest phenotypically active concentration [7]: 3 µM
lowest phenotypically active concentration [8]: 9 µM

O=S(c1ccccc1)c1ccc2nnnn2n1 (stereo not given)
lowest phenotypically active concentration [4]: 9 µM

COc1cc2nc(N3CCN(C(=O)c4ccco4)CC3)nc(N)c2cc1OC [prazosin]
lowest phenotypically active concentration [8]: 9 µM
lowest phenotypically active concentration [2]: 9 µM

CCN(CC)CCCC(C)Nc1ccnc2cc(Cl)ccc12 (stereo not given) [chloroquine]
lowest phenotypically active concentration [9]: 9 µM
lowest phenotypically active concentration [7]: 3 µM
lowest phenotypically active concentration [8]: 9 µM
lowest phenotypically active concentration [3]: 3 µM
lowest phenotypically active concentration [1]: 9 µM
lowest phenotypically active concentration [2]: 1 µM

N#Cc1c(NC(=O)c2cccc3ccccc23)sc2c1CCCC2
lowest phenotypically active concentration [10]: ≤ 0.3 µM
lowest phenotypically active concentration [9]: ≤ 0.3 µM
lowest phenotypically active concentration [7]: ≤ 0.3 µM
lowest phenotypically active concentration [8]: ≤ 0.3 µM
lowest phenotypically active concentration [3]: ≤ 0.3 µM
lowest phenotypically active concentration [1]: ≤ 0.3 µM
lowest phenotypically active concentration [2]: ≤ 0.3 µM

CC(C)CCN1c2nc(Nc3cc(F)c(O)c(F)c3)ncc2N(C)C(=O)C1C (stereo not given)
lowest phenotypically active concentration [9]: 3 µM
lowest phenotypically active concentration [7]: 3 µM
lowest phenotypically active concentration [8]: 3 µM
lowest phenotypically active concentration [3]: 1 µM
lowest phenotypically active concentration [1]: 3 µM
lowest phenotypically active concentration [2]: 3 µM

CC[C@H](C)[C@H](NC(=O)OCc1ccccc1)C(=O)N[C@@H](CCC(=O)OC(C)(C)C)C(=O)N[C@@H](C)C(=O)N[C@H](C=O)CC(C)C
lowest phenotypically active concentration [10]: ≤ 0.3 µM
lowest phenotypically active concentration [9]: ≤ 0.3 µM
lowest phenotypically active concentration [7]: ≤ 0.3 µM
lowest phenotypically active concentration [8]: ≤ 0.3 µM
lowest phenotypically active concentration [3]: ≤ 0.3 µM
lowest phenotypically active concentration [1]: ≤ 0.3 µM
lowest phenotypically active concentration [2]: ≤ 0.3 µM

O=C(c1ccc(C(=O)N2CCC(N3CCCC3)CC2)c(Nc2ccccc2)c1)N1CCC(N2CCCC2)CC1
lowest phenotypically active concentration [3]: 9 µM

Cc1nc(NC(=O)N2CCC[C@H]2C(N)=O)sc1-c1csc(C(C)(C)C)n1
lowest phenotypically active concentration [9]: 9 µM
lowest phenotypically active concentration [7]: 3 µM
lowest phenotypically active concentration [8]: 3 µM
lowest phenotypically active concentration [3]: 3 µM
lowest phenotypically active concentration [1]: 3 µM
lowest phenotypically active concentration [2]: 3 µM

Oc1ccc(Nc2nc(-c3ccc(Cl)cc3)cs2)cc1
lowest phenotypically active concentration [10]: 3 µM
lowest phenotypically active concentration [9]: 9 µM
lowest phenotypically active concentration [8]: 9 µM
lowest phenotypically active concentration [3]: 9 µM

CN1C/C(=C/c2ccc(B(O)O)cc2)C(=O)/C(=C/c2ccc(B(O)O)cc2)C1
lowest phenotypically active concentration [10]: ≤ 0.3 µM
lowest phenotypically active concentration [9]: ≤ 0.3 µM
lowest phenotypically active concentration [7]: ≤ 0.3 µM
lowest phenotypically active concentration [8]: 3 µM
lowest phenotypically active concentration [3]: 3 µM
lowest phenotypically active concentration [1]: 9 µM
lowest phenotypically active concentration [2]: 3 µM

CCOc1cc(N2CCC(O)CC2)ccc1Nc1ncc2c(n1)N(C)c1ccccc1C(=O)N2C
lowest phenotypically active concentration [10]: 9 µM
lowest phenotypically active concentration [9]: 9 µM
lowest phenotypically active concentration [7]: 3 µM
lowest phenotypically active concentration [8]: 3 µM
lowest phenotypically active concentration [3]: 3 µM
lowest phenotypically active concentration [1]: 9 µM
lowest phenotypically active concentration [2]: 3 µM

COc1ccc2c(Oc3ccc(NC(=O)c4c(C)n(CC(C)(C)O)n(-c5ccccc5)c4=O)nc3)ccnc2c1
lowest phenotypically active concentration [8]: 9 µM
lowest phenotypically active concentration [3]: 9 µM
lowest phenotypically active concentration [1]: 9 µM
lowest phenotypically active concentration [2]: 9 µM

COc1cc2c(NC3CCN(C(C)C)CC3)nc(C3CCCCC3)nc2cc1OCCCN1CCCC1
lowest phenotypically active concentration [10]: 3 µM
lowest phenotypically active concentration [9]: 3 µM
lowest phenotypically active concentration [7]: 1 µM
lowest phenotypically active concentration [8]: 3 µM
lowest phenotypically active concentration [3]: 1 µM
lowest phenotypically active concentration [1]: 1 µM
lowest phenotypically active concentration [2]: ≤ 0.3 µM

Nc1ccn([C@@H]2O[C@H](CO)[C@@H](O)C2(F)F)c(=O)n1 [gemcitabine]
lowest phenotypically active concentration [10]: ≤ 0.3 µM
lowest phenotypically active concentration [9]: ≤ 0.3 µM
lowest phenotypically active concentration [7]: ≤ 0.3 µM
lowest phenotypically active concentration [8]: ≤ 0.3 µM
lowest phenotypically active concentration [3]: ≤ 0.3 µM
lowest phenotypically active concentration [1]: ≤ 0.3 µM
lowest phenotypically active concentration [2]: ≤ 0.3 µM

Nc1cc(C(F)(F)F)c(-c2cc(N3CCOCC3)nc(N3CCOCC3)n2)cn1 [buparlisib]
lowest phenotypically active concentration [10]: 1 µM
lowest phenotypically active concentration [9]: 1 µM
lowest phenotypically active concentration [7]: 1 µM
lowest phenotypically active concentration [8]: 1 µM
lowest phenotypically active concentration [3]: 3 µM
lowest phenotypically active concentration [1]: 3 µM
lowest phenotypically active concentration [2]: 3 µM

O=c1cc(-c2cccc3c2Sc2ccccc2S3)oc(N2CCOCC2)c1
lowest phenotypically active concentration [7]: 3 µM
lowest phenotypically active concentration [8]: 3 µM
lowest phenotypically active concentration [3]: 9 µM
lowest phenotypically active concentration [1]: 9 µM
lowest phenotypically active concentration [2]: 9 µM

O=c1[nH]cc(F)c(=O)[nH]1 [5-Fluorouracil]
lowest phenotypically active concentration [10]: 3 µM
lowest phenotypically active concentration [9]: 9 µM
lowest phenotypically active concentration [7]: 3 µM
lowest phenotypically active concentration [8]: 3 µM
lowest phenotypically active concentration [3]: 3 µM
lowest phenotypically active concentration [1]: 3 µM
lowest phenotypically active concentration [2]: 3 µM

COc1cc([C@@H]2c3cc4c(cc3[C@@H](O[C@@H]3O[C@@H]5CO[C@@H](C)O[C@H]5[C@H](O)[C@H]3O)[C@H]3COC(=O)[C@H]23)OCO4)cc(OC)c1O [etoposide]
lowest phenotypically active concentration [10]: 1 µM
lowest phenotypically active concentration [9]: ≤ 0.3 µM
lowest phenotypically active concentration [7]: 1 µM
lowest phenotypically active concentration [8]: 1 µM
lowest phenotypically active concentration [3]: 1 µM
lowest phenotypically active concentration [1]: ≤ 0.3 µM
lowest phenotypically active concentration [2]: 1 µM

COc1cc2ncn(-c3cc(OCc4ccccc4C(F)(F)F)c(C(N)=O)s3)c2cc1OC
lowest phenotypically active concentration [10]: 1 µM
lowest phenotypically active concentration [9]: 1 µM
lowest phenotypically active concentration [7]: ≤ 0.3 µM
lowest phenotypically active concentration [8]: ≤ 0.3 µM
lowest phenotypically active concentration [3]: ≤ 0.3 µM
lowest phenotypically active concentration [1]: ≤ 0.3 µM
lowest phenotypically active concentration [2]: ≤ 0.3 µM

CCN1CCN(C(c2cccnc2)c2cc(Cl)c3cccnc3c2O)CC1 (stereo not given)
lowest phenotypically active concentration [10]: 3 µM
lowest phenotypically active concentration [9]: 3 µM
lowest phenotypically active concentration [7]: 9 µM
lowest phenotypically active concentration [8]: 9 µM
lowest phenotypically active concentration [3]: 9 µM
lowest phenotypically active concentration [1]: 9 µM
lowest phenotypically active concentration [2]: 9 µM

Cc1c2oc3c(C)ccc(C(=O)NC4C(=O)NC(C(C)C)C(=O)N5CCCC5C(=O)N(C)CC(=O)N(C)C(C(C)C)C(=O)OC4C)c3nc-2c(C(=O)NC2C(=O)NC(C(C)C)C(=O)N3CCCC3C(=O)N(C)CC(=O)N(C)C(C(C)C)C(=O)OC2C)c(N)c1=O (stereo not given) [Actinomycin D]
lowest phenotypically active concentration [10]: ≤ 0.3 µM
lowest phenotypically active concentration [9]: ≤ 0.3 µM
lowest phenotypically active concentration [7]: ≤ 0.3 µM
lowest phenotypically active concentration [8]: ≤ 0.3 µM
lowest phenotypically active concentration [3]: ≤ 0.3 µM
lowest phenotypically active concentration [1]: ≤ 0.3 µM
lowest phenotypically active concentration [2]: ≤ 0.3 µM

CCN1CCN(c2cc(-c3ccc(F)cc3)c3c(n2)CCCCCC3)CC1 [blonanserin]
lowest phenotypically active concentration [9]: 9 µM
lowest phenotypically active concentration [7]: 9 µM
lowest phenotypically active concentration [8]: 9 µM
lowest phenotypically active concentration [3]: 9 µM
lowest phenotypically active concentration [1]: 3 µM
lowest phenotypically active concentration [2]: 3 µM

Cc1nc(NC(=O)N2CCC[C@H]2C(N)=O)sc1-c1ccnc(C(C)(C)C(F)(F)F)c1 [alpelisib]
lowest phenotypically active concentration [10]: 3 µM
lowest phenotypically active concentration [9]: 9 µM
lowest phenotypically active concentration [7]: 1 µM
lowest phenotypically active concentration [8]: ≤ 0.3 µM
lowest phenotypically active concentration [3]: 1 µM
lowest phenotypically active concentration [1]: 9 µM
lowest phenotypically active concentration [2]: 1 µM
